High-throughput results from PubChem.
TRAIL sens C8 = caspase-8 TRAIL sensitization. AID 624354. inhibition (viability loss, TRAIL sensitization), % at 10 µM. NB7+C8 cells + TRAIL, ATPlite viability luminescence. 360,000 tested, 1% active;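 active = compounds causing at least 50% loss of cell viability in the single-dose screen, relative to plate controls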
STAT1 blocker = inhibitors of IFN-gamma induced STAT1 signaling | NIH 3T3 STAT1-luciferase reporter, luminescence | inhibition, % at 5.5 µM | 200,000 tested, 0.35% active | AID 920;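 active = inhibition above a set limit, the mean inhibition across all tested compounds plus 3 SD, cut at about 34% in these data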;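 also: 0% = IFN-gamma with DMSO and 100% = IFN-gamma with 300 µM nifuroxazide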
HSP90 refold inh = inhibitors of HSP90 luciferase refolding in rabbit reticulocyte lysate. AID 1789. luciferase refolding luminescence, 3 h. 290,000 tested, 0.91% active. inhibition, % at 5.6 µM;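 active = inhibition above the screen-wide mean plus 3 SD, computed separately per campaign, cut at about 16% in these data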;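 also: 0% = DMSO wells and 100% = 60 µM geldanamycin wells; inhibitors lower the luminescence because luciferase stays unfolded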
HSF1 inh = HSF1 inhibition | AID 2098 | 300,000 tested, 0.77% active | NIH3T3-HGL HSE-luciferase, MG132-induced, luminescence 8 h; hits give low values | activity change, negative = inhibition, % at 7.5 µM (by protocol);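 active = more than half of replicate wells show activity change below -50%, luminescence cut by over half; inconclusive = some wells, but at most half, below -50%; inactive = no replicate well below -50%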;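 also: luciferase reports HSF-1 transcriptional activity via heat shock element; 0% = median of DMSO wells and -100% = zero luminescence signal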
STAT3 inh = reduces IL-6 driven STAT3 reporter signal. U3A cells, IL-6 STAT3-luciferase reporter, luminescence; host cell line lacks STAT1. inhibition, % at 5.5 µM. 190,000 tested, 0.89% active;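 active = inhibition above the mean inhibition across all screened compounds plus 3 SD, cut at about 44% in these data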;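 also: 0% = DMSO only wells and 100% = 100 µM nifuroxazide control wells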
PPC-1+TRAIL kill = compounds killing PPC-1 cancer cells with TRAIL present (potentiator screen, no TRAIL-free arm); PPC-1 cells + TRAIL, ATPLite viability luminescence; cell killing (% activity), % at 4 µM or 5 µM; 220,000 tested, 0.41% active;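 active = cell killing above 50% in the first pass at 4 µM, then a duplicate retest at 5 µM averaging 50% or more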;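 also: plate controls were cells with TRAIL plus DMSO for no effect and medium-only wells lacking cells for full effect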
HSP90 inh confirm = HSP90 inhibition, confirmation assay. 2,300 tested, 64% active. rabbit reticulocyte lysate, luciferase refolding luminescence, 3 h. inhibition, % at 5.9 µM. AID 1846. shares compounds with HSP90 refold inh; in the data active = inhibition above about 18%;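 also: 0% = vehicle wells and 100% = reference inhibitor wells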
luciferase ctr = blocks native firefly luciferase in HSP90 counter-screen; inhibition, % at 5.9 µM; 2,300 tested, 48% active; purified native firefly luciferase, luminescence; shares compounds with HSP90 refold inh;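 active = inhibition above the mean inhibition of all tested sample wells plus 3 SD, cut at about 10% in these data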;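 also: 0% = DMSO with luciferase and 100% = wells lacking luciferase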
Target sequence (P08659 whole entry, looked up): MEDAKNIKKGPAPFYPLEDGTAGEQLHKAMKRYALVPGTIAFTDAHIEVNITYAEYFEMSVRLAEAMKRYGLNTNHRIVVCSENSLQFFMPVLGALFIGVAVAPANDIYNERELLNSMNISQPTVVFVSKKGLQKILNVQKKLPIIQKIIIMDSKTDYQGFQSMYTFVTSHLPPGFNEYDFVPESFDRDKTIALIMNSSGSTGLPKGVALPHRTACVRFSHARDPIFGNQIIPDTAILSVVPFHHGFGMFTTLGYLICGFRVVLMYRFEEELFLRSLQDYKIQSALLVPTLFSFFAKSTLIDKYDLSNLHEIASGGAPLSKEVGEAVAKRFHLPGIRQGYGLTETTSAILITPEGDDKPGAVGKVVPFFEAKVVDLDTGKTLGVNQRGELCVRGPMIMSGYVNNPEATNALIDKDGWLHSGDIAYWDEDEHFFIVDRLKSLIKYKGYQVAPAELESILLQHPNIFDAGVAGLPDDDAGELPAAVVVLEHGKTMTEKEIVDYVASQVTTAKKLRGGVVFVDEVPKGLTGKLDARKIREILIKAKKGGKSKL
The depositor's hits bear a star; ? = inconclusive; . = no result shown. Most compounds without a hit are left out; they make up all but 2.4% or so of the library.

SMILES	TRAIL sens C8	STAT1 blocker	HSP90 refold inh	HSF1 inh	STAT3 inh	PPC-1+TRAIL kill	HSP90 inh confirm	luciferase ctr
NC(=O)C(=CNc1nc(-c2ccc(Cl)c(Cl)c2)cs1)C(N)=O	.	.	1.4	.	.	5.6	.	.
COCCn1c(C)cc(C(=O)COC(=O)c2ccc(NC(=O)CC#N)cc2)c1C	9.4	-36.5	18.6*	?	-2.9	9.7	10.2	13.5*
O=C(NC1CCCC1)C1C(c2ccc(C(F)(F)F)cc2)=Nc2ccccc2N1C(=O)c1ccccc1 (stereo not given)	-3.4	.	.	.	.	.	.	.
Cc1ccc(Cc2nc(-c3ccccn3)no2)cc1	20.3	-29.3	4.6	7.9	16.4	17.7	.	.
O=C1CC(C(=O)O)S/C(=N\N=C\c2ccc(Br)cc2)N1 (stereo not given)	7.8	.	27.3*	-1.5	.	13.2	22.3*	-13.6
Cc1c(/C=N/Nc2ccc(C(=O)O)cc2)c2ccccc2n1C	-11.2	.	41.6*	-65.3*	.	15.3	37.7*	26.5*
Cc1ccc2nc(NC(=O)CCCC(=O)O)sc2c1	26.9	51.5*	16.9*	.	79.5*	6.3	24.0*	-8.7
N#C/C(=C\c1ccc([N+](=O)[O-])o1)c1nc2ccccc2[nH]1	.	17.8	3.2	-5.6	-6.9	16.2	.	.
Cc1ccc(S(=O)(=O)N2CCC(C(=O)NCC3CC3)CC2)cc1	5.2	.	0.9	-6.0	.	.	.	.
CC(NC(=O)CNC(=O)C1CCCCC1)c1ccc(S(N)(=O)=O)cc1 (stereo not given)	-1.5	.	31.8*	-1.0	.	.	-1.1	0.3
COCC(=O)Nc1ccc(N2CCN(c3ccccc3)CC2)c(F)c1	-4.5	.	27.4*	-0.6	.	.	-7.3	-12.6
Nc1ccc2cccc(O)c2c1	5.9	.	.	.	.	.	.	.
CC(=O)c1c(C)oc2c1C(=O)c1ccccc1C2=O	39.0	-3.3	1.6	7.2	24.9	8.0	.	.
COC(=O)c1ccc2cn[nH]c2c1	4.3	.	.	.	.	.	.	.
Cc1noc(NS(=O)(=O)c2ccc(NC(=O)c3ccc(N4C(=O)c5ccccc5C4=O)cc3)cc2)c1C	16.6	-0.8	-2.1	-5.3	5.1	13.3	.	.
CCCNC(=O)Nc1nc2ccccc2s1	-0.4	.	20.8*	16.0	.	25.8	-2.5	-21.7
Cc1cccc2c(C(=O)N3CCCCC3)cc(-c3ccccc3)nc12	11.6	.	0.2	20.3	.	.	.	.
O=C(CNC(=O)c1ccccc1Cl)NCCc1cccs1	5.3	.	.	.	.	.	.	.
CCOc1ccc(CCNC(=O)C2CCN(c3nn4c(=O)cc(C)nc4s3)CC2)cc1	31.6	0.6	17.6*	.	1.4	21.2	-9.4	-11.9
C=CCN=C1NN=C(c2ccc3c(c2)OCCO3)CS1	35.4	63.6*	46.9*	-55.9*	89.3*	31.3	83.0*	79.0*
Cc1nc2c(-c3ccc(F)cc3)c(C)nn2c(C)c1CCC(=O)NCCN1CCOCC1	-11.1	0.8	39.7*	4.7	15.6	13.0	4.2	-0.2
CCc1nc2ccc(C(=O)NCc3ccc4c(c3)OCO4)cn2c1N(C)CCC(C)C	-5.3	.	.	.	.	.	.	.
Oc1ccccc1C1NN=C(c2ccccc2)S1 (stereo not given)	70.3*	.	24.5*	71.2	.	.	32.8*	18.0*
COc1ccc2cc3cc(C(=O)NC4CC4)sc3nc2c1	76.8*	.	21.1*	-14.7	.	.	47.0*	29.2*
CCCCc1nnc(NC(=O)CSc2nc(=O)cc(N)n2-c2cccc(C)c2)s1	-2.9	4.9	33.1*	0.5	3.3	8.5	-10.0	-11.5
SMILES	TRAIL sens C8	STAT1 blocker	HSP90 refold inh	HSF1 inh	STAT3 inh	PPC-1+TRAIL kill	HSP90 inh confirm	luciferase ctr
COc1ccccc1-c1noc(CCCC(=O)N2CCOCC2)n1	9.9	.	-4.3	-4.3	.	5.6	.	.
COc1ccccc1N(/N=C1\Sc2ccccc2C1=O)C(C)=O	49.2	.	70.7*	-67.8*	.	48.4	75.9*	34.3*
CCc1nc2ccc(C(=O)N3CCCC(C(N)=O)C3)cn2c1N(C)Cc1ccc(OC)cc1 (stereo not given)	4.0	.	.	.	.	.	.	.
CN(CC(=O)NCC1CCCO1)S(=O)(=O)c1ccc2ccccc2c1 (stereo not given)	-11.0	.	.	.	.	.	.	.
C=CCc1cccc(C=Nc2cc(Br)ccc2O)c1O	6.9	29.7	44.1*	-0.1	4.3	16.7	80.3*	-7.6
CCOC1=C2CN(S(=O)(=O)c3ccc(C)cc3)[C@@H](c3cccs3)C[C@H]2[C@H]2C(=O)N(c3ccccc3)C(=O)[C@H]2C1	-1.0	.	.	.	.	.	.	.
O=S1(=O)C[C@H](N2CCC[C@@H]2CO)[C@@H](COCc2ccccc2)N1	4.9	.	.	.	.	.	.	.
CCNc1ccc(C(=O)O)cc1N	-1.0	-1.6	54.7*	-24.7	5.7	6.4	2.4	-5.8
Cc1cc(C(=O)COC(=O)C2COc3ccccc3O2)c(C)n1CC1CCCO1 (stereo not given)	-12.8	0.8	9.1	-0.1	6.3	26.7	.	.
CCN(Cc1ccccc1)C(=O)C1CCN(C(=O)Nc2ccccc2)CC1	13.6	.	2.0	-10.4	.	.	.	.
O=C(NNC(=S)NC(=O)c1cccnc1)c1ccc(F)cc1	16.4	.	27.6*	-21.8	.	2.6	1.0	-2.0
COc1ccc(C(NC(=O)C2CCN(Cc3ccc(Oc4ccccc4)cc3)CC2)c2ccccc2C)cn1 (stereo not given)	10.6	.	.	.	.	.	.	.
COc1nc(C)ccc1-c1noc(-c2ccco2)n1	22.6	-33.4	18.6*	31.2	27.0	21.6	32.7*	24.3*
CSc1nnc(NC(=O)c2ccc3c(c2)OCO3)s1	73.9*	.	54.5*	-18.3	.	.	81.5*	71.8*
COc1ccc(CNC(=O)Cn2cnc3c(NCc4ccccc4)ncnc32)cc1	15.6	.	.	.	.	.	.	.
COc1ccccc1C(O)(C(=O)NNc1ccccc1C)c1ccccc1OC	-0.9	-4.7	-0.8	2.3	-4.2	0.0	.	.
C=CCNc1nc(-c2ccc3c(c2)OCCO3)cs1	21.1	.	18.9*	-3.2	.	.	33.3*	32.3*
COc1ccc(C2=NN(c3ccccc3)C(=O)/C2=C\c2ccc(O)c(OC)c2)cc1	-5.3	-4.4	24.8*	-0.8	-2.1	11.2	-10.0	-5.4
COc1ccc(C(=O)NCC2CCCO2)cc1OC (stereo not given)	11.4	.	0.1	1.4	.	4.8	.	.
Cc1nc(Nc2ccc(C(=O)O)cc2)sc1-c1ccccc1	14.6	-33.4	34.2*	-5.4	71.7*	27.5	83.9*	63.0*
Cc1onc(-c2ccccc2Cl)c1C(=O)N1CCN(C(=O)c2ccco2)CC1	-2.8	-2.7	26.9*	-3.9	-2.8	7.0	-5.7	-12.9
COc1ccc(OC)c(NC(=O)C2CCCN(S(=O)(=O)c3c(C)noc3C)C2)c1 (stereo not given)	-7.2	-6.5	-0.5	3.1	-1.4	7.7	.	.
